High-throughput results from PubChem.
Shiga inhibitor: blocks Shiga toxin action in Vero cells; Vero cells, Shiga toxin protein synthesis inhibition reporter; inhibition, % at 38.7 µM; actives 9.2% (n = 290,000); AID 2315; in the data active = inhibition mostly above about 28%, no sharp cut-off; inactive = mostly below about 43%; note: 0% is about no effect
Cycloheximide cs: affects cycloheximide protein synthesis inhibition readout, counter-screen; cell reporter, cycloheximide protein synthesis inhibition counterscreen; actives 12% (n = 300,000); max response, %; AID 2314; in the data active = max response mostly above about 13%, no sharp cut-off; inactive = mostly below about 14%; note: read at 38.3 µM for the half of the compounds with a filed dose; 0% is about no effect
TbPYK inhibitor: T. brucei pyruvate kinase inhibition; TbPYK enzyme, Kinase-Glo Plus ATP luminescence, 45 min; Potency, µM (highest dose often 76.8 µM), without a hit: top-dose activity, negative = inhibition, most hits filed as inhibitors; actives 0.12% (n = 410,000); AID 624173; note: potency is the fitted concentration of half-maximal effect; % is set by controls: 0 for no effect and ±100 for the full control effect; nearly all actives have a fitted effect of over 50% in size
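Screened from lowest to highest concentration, compounds were pinned into TbPYK/substrate mixtures, and ADP (130 uM final) was added. Plates sat at room temperature for 45 min prior to Kinase-Glo Plus detection by luminescence.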
FBPA Giardia inh: Giardia lamblia aldolase inhibition. purified Giardia FBPA. actives 0.71% (n = 290,000). A8B2U2. Potency, µM (highest dose often 59.6 µM), for the others: at the highest dose activity, negative = inhibition, usual class: inhibitors; note: potency is the fitted concentration of half-maximal effect; % is set by controls: 0 for no effect and ±100 for the full control effect; nearly all actives have a fitted effect of over 55% in size
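40 nM FBPA preincubated 10 min at RT with compound (up to 57.5 uM final), then substrate plus GAPDH/TPI/NAD/arsenate coupling and diaphorase/resazurin added. Fluorescence read after 20 min at RT, 525/598 nm.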
LmPK inh: inhibitors of Leishmania mexicana pyruvate kinase. Q27686. purified LmPK, Kinase-Glo ATP luminescence, 1 h. Potency, µM (top dose mostly 57.5 µM), for inactives: top-dose activity change, negative = inhibition, usual class: inhibitors. actives 0.37% (n = 290,000). AID 1721; note: potency is the fitted concentration of half-maximal effect; % is set by controls: 0 for no effect and ±100 for the full control effect
Target sequence (Q27686 whole entry, looked up): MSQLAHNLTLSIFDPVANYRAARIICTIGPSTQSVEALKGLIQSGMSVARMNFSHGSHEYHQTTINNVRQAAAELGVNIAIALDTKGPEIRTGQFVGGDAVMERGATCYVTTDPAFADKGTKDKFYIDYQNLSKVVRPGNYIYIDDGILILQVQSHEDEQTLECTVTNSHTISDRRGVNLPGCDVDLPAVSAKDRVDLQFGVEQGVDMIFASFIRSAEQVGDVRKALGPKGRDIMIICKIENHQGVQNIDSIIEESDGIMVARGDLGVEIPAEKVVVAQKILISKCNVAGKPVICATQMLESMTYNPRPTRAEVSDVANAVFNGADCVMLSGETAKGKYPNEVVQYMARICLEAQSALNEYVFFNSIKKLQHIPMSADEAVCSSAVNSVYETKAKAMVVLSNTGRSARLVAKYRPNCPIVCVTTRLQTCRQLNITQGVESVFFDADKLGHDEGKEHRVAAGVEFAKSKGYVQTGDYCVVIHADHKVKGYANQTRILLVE
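Purified LmPK (0.1 nM) with 0.5 mM PEP and 0.1 mM ADP in imidazole buffer pH 7.2 with MgCl2/KCl, 1 h at room temperature. ATP formed was read by luciferase luminescence and normalized to no-enzyme and uninhibited controls.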
Sm TGR inh: inhibitors of Schistosoma mansoni thioredoxin glutathione reductase; Q962Y6; Potency, µM (highest dose often 114 µM), for inactives: top-dose activity change, negative = inhibition, actives largely listed as inhibitors; actives 3% (n = 360,000); AID 485364; purified TGR, DTNB reduction, TNB absorbance 405 nm; note: potency is the fitted concentration of half-maximal effect; % is set by controls: 0 for no effect and ±100 for the full control effect; nearly all actives have a fitted effect of over 60% in size
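Kinetic colorimetric format: TGR-catalysed, NADPH-driven DTNB reduction monitored via TNB absorbance. Enzyme dispensed at 20 nM; compound exposure 15 min at room temperature before reaction start.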
An asterisk follows results filed as active; ? = inconclusive; . = no result given; [ ] = remark or other dose. Only a selection was taken, and hits are over-represented in it overall. Unless noted, calls come from the whole dose curve; as a rule, active = well fitted curve in the direction sought with a large enough effect; inconclusive = small, poorly fitted or top-dose-only effect, or another doubt; inactive = no such curve, though single readings can be large; an effect the other way counts as inactive or inconclusive.

SMILES	Shiga inhibitor	Cycloheximide cs	TbPYK inhibitor	FBPA Giardia inh	LmPK inh	Sm TGR inh
COc1cccc(CC2(CO)CCCN(Cc3ccc(C)s3)C2)c1 (centres undefined)	-5	-1	4%	1%	-4%	11%
COc1ccc(Cl)cc1Cn1c(C)c(C(=O)NCc2cccc(Cl)c2)sc1=O	.	.	0%	.	.	.
Cc1nn(-c2ccc(C(=O)O)cc2)c(N)c1-c1ccccc1	23*	28*	1%	1%	0%	-6%
Cc1nc(-c2ccccc2)sc1-c1n[nH]c(=S)n1C	19	3	?	15%	-11%	8%
COc1ccccc1C(=O)NC(=O)Nc1cccc(Cl)c1	130*	49*	11%	-10%	-11%	7%
O=C(CCSc1ccccc1)Nc1nc2c(s1)CCCC2	162*	31*	-12%	-5%	7%	20%
O=C1c2ccccc2CC1Sc1nnc(-c2ccccn2)o1 (centres undefined)	75*	17*	-22%	-8%	-8%	45µM*
CC1(C)C(=O)Nc2ccccc2N1C(=O)CSc1nc(-c2ccccc2)cs1	29	16*	-15%	-1%	-2%	-7%
N#C/C(=C\c1ccc(OCc2ccccc2)cc1)C(=O)Nc1ccc(C(=O)O)cc1	46*	26*	0%	1%	-3%	8%
Cc1sc(NC(=O)c2ccc(Br)s2)c(C(N)=O)c1C	69*	51*	10%	0%	2%	0%
COc1ccccc1CCn1c(N)cc(=O)[nH]c1=O	-3	-2	6%	28%	3%	8%
CCCn1c(SCC(=O)N(C)C2CCCCC2)n[nH]c1=O	.	.	-12%	.	.	.
c1ccc2c(c1)NC1(CCCCCC1)n1c-2nc2ccccc21	77*	34*	3%	-7%	-14%	-21%
COc1cccc(NC2=Nc3cccc4cccc2c34)c1	24	21*	-7%	-14%	1%	-4%
COCCN1C(=O)C(=O)/C(=C(/O)c2ccc(S(=O)(=O)N3CCCCC3)cc2)C1c1ccc(O)c(OC)c1 (centres undefined)	-9	-4	-2%	2%	8%	0%
COc1ccc(-n2c(C)c(C(C)=O)c3cc(O)ccc32)cc1	-2	-4	-2%	-1%	4%	-2%
N#C/C(=C\c1ccccc1OCC(=O)O)c1nc2ccccc2[nH]1	14	8.3*	-1%	-4%	1%	?
Fc1ccc(NC(=S)NCCc2ccccn2)cc1	7	23	-8%	-14%	-5%	.
COc1ccc(NC(=O)N2CCc3ccccc3C2)cc1OC	9	9	-6%	3%	0%	48%
C=CCSc1nc(=O)n2ccc(C)cc2n1	37	28*	2%	-6%	10%	-33%
Cc1cc(=O)oc2cc(NC(=O)c3ccccc3C(=O)O)ccc12	65	22*	1%	14%	0%	3%
CSc1ccc(CCNC(=O)Cn2ccc3cc(S(=O)(=O)N4CCCCCC4)ccc32)cc1	.	.	0%	.	.	-3%
c1ccn(-c2ccc(-c3ccn[nH]3)cc2)c1	91*	37*	-3%	0%	-5%	6%
CCCOc1ccc2c(C)c(CC(=O)OC)c(=O)oc2c1	52*	31*	3%	0%	-5%	2%
O=C(Nc1nc2c(s1)CCCC2)Oc1ccccc1	34*	21*	1%	-10%	-7%	7%
CN(C)CCn1nnnc1SCC1=C(C(=O)O)N2C(=O)[C@@H](NC(=O)Cc3csc(N)n3)[C@@H]2SC1	.	.	-6%[33.2 µM]	-23%[21.7 µM]	.	.
CCN(C(=O)CSc1nnc(-c2cc(OC)c(OC)c(OC)c2)o1)c1ccccc1	.	.	-2%	.	.	20µM*
CN(CCOc1ccccc1)C(=O)c1ccc(F)c(S(=O)(=O)N2CCOCC2)c1	.	.	-6%	.	.	-3%
